The results in this text go back to PubChem BioAssay.

Results filed as inconclusive are left out. Calls of active or inactive are those of the source.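 How the source made its calls, unless noted: active means inhibition above 50%, about 3 SD of the validation set; inactive means the rest.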

Assay [1] in a line: yeast TOR pathway RPL19A-GFP modulators, primary screen, cell-based, S. cerevisiae, multiplex flow cytometry (AID 1862; in the data active means percent of DMSO control GFP below about 86%;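 further: lower values mimic rapamycin by blocking the RPL19A rise seen in DMSO cells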). The settings on record: S. cerevisiae RPL19A-GFP strain, flow cytometry fluorescence, 3 h; at 10 µM; stronger effect = lower value. In general terms: Flow cytometry measures light scatter and fluorescence of single cells or particles in a stream.
The nature of assay [2]: modulators of MEP2-GFP levels in yeast, primary screen, S. cerevisiae, multiplex flow cytometry (AID 1867;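 active means GFP response, as percent of the DMSO control, above the screen-wide mean plus 3 SD, about 139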;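 further: median GFP channel fluorescence of barcode-gated MEP2-GFP cells measured by flow cytometry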). The settings on record: S. cerevisiae MEP2-GFP strain, 3 h, at 10 µM, stronger effect = higher value, 100% means same as DMSO wells.
The nature of assay [3]: modulators of CIT2-GFP expression in yeast, primary screen, S. cerevisiae, GFP fusion, multiplex flow cytometry (AID 1870;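 active means percent response above a set limit, the screen-wide mean plus 3 SD, cut at about 130% in these data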;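 further: barcoded CIT2-GFP strain pooled with four other GFP strains with rapamycin as positive control; median GFP fluorescence per well over plate mean of DMSO wells so 100% = DMSO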). The settings on record: 3 h, at 10 µM, stronger effect = higher value.
A short description of assay [4]: modulators of LAP4-GFP expression in yeast, primary screen, S. cerevisiae, multiplex flow cytometry (AID 1873;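 active means GFP signal, as percent of the solvent control, above the screen mean plus 3 SD, about 149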). The settings on record: 3 h, at 10 µM, stronger effect = higher value.
Assay [5] in a line: modulators of AGP1-GFP expression in yeast TOR pathway, primary screen, cell-based, multiplex flow cytometry, S. cerevisiae (AID 1887;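 active means GFP signal above the screen-wide mean plus 3 SD, that is over about 124.5% of the solvent control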;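 further: AGP1-GFP fusion strain of S. cerevisiae within a five-strain barcoded multiplex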). The settings on record: 3 h, at 10 µM, stronger effect = higher value.
A short description of assay [6]: inhibitors of CD8+ T cell-vesicle binding, pilot screen, LFA-1/ICAM-1 modulator project, MLPCN validation set, flow cytometry (AID 2523;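 active means response below a set limit, under 55% cells CD8-positive and vesicle-bound, and CD8 cells' 90th-percentile brightness under 279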;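 on vesicle binding response: mean PE anti-B7-1 fluorescence of CD8+ cells relative to row control; 100% = QL9-loaded vesicles with DMSO vehicle in the same plate row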). The settings on record: 2C mouse CD8+ T cells, at 7 µM, stronger effect = lower value; double positive events: measured here: CD8+/vesicle+ event percentage.
The target of assay [7] is Integrin beta-1 (Homo sapiens) + Integrin alpha-4 (Homo sapiens) (UniProt P13612+P05556). As to the kind of experiment: inhibition of HUTS-21 binding to VLA-4, pilot screen, VLA-4 allosteric modulator project, U937 cells, HUTS-21 mAb, flow cytometry, validation set (AID 2674).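 Further: antibody binding induced by the VLA-4 ligand LDV present at three times its Kd; 0% = LDV ligand with antibody and no compound and 100% = antibody without LDV.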 The settings on record: HUTS-21 LIBS mAb binding, at 6.7 µM, stronger effect = higher value, binding induced by LDV ligand.
Integrin beta-1 (Homo sapiens) + Integrin alpha-4 (Homo sapiens), sequence (P05556 whole entry, looked up): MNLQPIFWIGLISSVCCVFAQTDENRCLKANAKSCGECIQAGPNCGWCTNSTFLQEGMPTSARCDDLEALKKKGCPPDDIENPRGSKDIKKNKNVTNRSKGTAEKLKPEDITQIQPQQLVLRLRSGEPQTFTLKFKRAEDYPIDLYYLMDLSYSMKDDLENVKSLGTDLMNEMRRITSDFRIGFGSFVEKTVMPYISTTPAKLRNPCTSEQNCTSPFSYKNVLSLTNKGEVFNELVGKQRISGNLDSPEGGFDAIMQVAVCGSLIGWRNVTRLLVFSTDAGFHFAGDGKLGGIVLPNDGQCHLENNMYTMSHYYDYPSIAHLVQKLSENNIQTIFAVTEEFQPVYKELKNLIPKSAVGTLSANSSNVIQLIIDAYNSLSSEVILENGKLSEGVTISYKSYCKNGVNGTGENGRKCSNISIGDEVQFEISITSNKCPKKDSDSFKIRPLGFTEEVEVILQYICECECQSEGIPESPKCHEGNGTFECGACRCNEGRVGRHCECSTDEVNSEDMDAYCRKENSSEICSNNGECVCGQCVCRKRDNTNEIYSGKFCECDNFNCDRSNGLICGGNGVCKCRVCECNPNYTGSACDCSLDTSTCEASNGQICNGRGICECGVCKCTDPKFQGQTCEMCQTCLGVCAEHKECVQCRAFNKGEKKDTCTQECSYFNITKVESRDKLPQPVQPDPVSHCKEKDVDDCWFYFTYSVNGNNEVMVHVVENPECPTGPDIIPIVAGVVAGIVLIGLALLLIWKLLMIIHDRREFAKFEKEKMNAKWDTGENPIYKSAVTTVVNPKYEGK
Integrin beta-1 (Homo sapiens) + Integrin alpha-4 (Homo sapiens), sequence (P13612 whole entry, looked up): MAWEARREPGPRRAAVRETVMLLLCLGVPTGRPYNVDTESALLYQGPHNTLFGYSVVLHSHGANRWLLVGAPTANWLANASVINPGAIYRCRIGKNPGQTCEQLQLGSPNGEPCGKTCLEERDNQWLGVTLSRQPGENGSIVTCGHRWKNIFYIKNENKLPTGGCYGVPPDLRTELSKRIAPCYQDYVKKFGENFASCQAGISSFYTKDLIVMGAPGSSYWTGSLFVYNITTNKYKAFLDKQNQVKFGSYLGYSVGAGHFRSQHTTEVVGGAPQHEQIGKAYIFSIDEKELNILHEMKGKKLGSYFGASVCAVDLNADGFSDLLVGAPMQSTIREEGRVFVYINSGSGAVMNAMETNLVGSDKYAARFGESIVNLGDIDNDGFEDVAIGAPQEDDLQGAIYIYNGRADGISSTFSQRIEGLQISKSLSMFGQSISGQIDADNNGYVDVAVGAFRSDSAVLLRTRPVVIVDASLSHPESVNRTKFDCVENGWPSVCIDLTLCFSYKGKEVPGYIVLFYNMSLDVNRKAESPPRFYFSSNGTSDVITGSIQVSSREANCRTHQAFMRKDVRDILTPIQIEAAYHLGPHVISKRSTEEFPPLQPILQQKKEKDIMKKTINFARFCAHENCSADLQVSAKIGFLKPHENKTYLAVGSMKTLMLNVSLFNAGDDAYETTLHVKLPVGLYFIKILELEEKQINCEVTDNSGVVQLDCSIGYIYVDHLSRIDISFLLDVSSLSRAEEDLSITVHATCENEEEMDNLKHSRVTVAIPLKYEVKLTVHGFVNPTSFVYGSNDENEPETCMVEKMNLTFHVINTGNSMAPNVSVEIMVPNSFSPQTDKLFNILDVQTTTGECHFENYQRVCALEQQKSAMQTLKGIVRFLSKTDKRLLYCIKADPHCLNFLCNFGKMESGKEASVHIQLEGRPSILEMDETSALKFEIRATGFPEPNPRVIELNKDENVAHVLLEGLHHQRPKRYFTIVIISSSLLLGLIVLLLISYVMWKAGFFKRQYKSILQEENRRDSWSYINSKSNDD

The nature of assay [8]: superoxide lowering in aged yeast cells, pilot screen, validation compound set (AID 2706;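 active means superoxide response below 65% of plate, a cut near 3 SD across the whole screen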;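 further: yeast exposed to compound for one week at 30 degrees C before staining; 100% = mean of all compound wells on the same plate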). The settings on record: S. cerevisiae aging, superoxide DHE fluorescence; at 10 µM; stronger effect = lower value.
For assay [9], the target named is Beta-adrenergic receptor kinase 1 (Homo sapiens) (UniProt P25098). As to the kind of experiment: GRK2 binders displacing RNA aptamer, biochemical, validation, human GRK2, bead flow cytometry (AID 488806;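 active means aptamer binding inhibition above 30%, about 3 SD of noise from non-fluorescent compounds; inactive means inhibition at or below 30%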). The settings on record: bead-bound GRK2, FAM-aptamer displacement, at 10 µM, stronger effect = higher value.
Beta-adrenergic receptor kinase 1 (Homo sapiens), sequence (P25098 whole entry, looked up): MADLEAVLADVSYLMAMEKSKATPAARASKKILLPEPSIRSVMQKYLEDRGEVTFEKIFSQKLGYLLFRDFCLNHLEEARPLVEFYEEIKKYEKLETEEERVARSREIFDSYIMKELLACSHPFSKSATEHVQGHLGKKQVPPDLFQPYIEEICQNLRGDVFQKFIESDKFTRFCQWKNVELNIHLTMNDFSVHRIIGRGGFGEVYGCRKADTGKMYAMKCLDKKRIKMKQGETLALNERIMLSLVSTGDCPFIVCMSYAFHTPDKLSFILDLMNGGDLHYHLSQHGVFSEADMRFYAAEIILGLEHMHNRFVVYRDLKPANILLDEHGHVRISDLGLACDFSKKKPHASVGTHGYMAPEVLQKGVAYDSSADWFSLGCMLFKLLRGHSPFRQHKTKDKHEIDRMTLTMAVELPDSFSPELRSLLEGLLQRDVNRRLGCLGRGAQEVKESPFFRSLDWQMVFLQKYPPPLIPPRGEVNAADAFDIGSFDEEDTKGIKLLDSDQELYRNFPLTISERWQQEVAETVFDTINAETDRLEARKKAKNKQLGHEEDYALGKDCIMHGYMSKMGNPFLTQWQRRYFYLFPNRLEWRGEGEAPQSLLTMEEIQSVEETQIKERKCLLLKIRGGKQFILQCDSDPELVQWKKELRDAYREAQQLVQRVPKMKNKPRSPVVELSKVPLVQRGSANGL
The target in assay [10] is Beta-2 adrenergic receptor (Homo sapiens) (UniProt P07550). As to the kind of experiment: beta2AR agonists driving receptor internalization, pilot screen, cell-based, FAP fluorogen, flow cytometry, validation set (AID 504459;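 active means percent response above 42, roughly 3 SD of non-fluorescent test compounds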;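 further: agonist-driven loss of surface beta2AR via internalization measured by FAP dye flow cytometry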). The settings on record: Am2.2-beta2AR cells, FAP surface receptor flow cytometry; at 10 µM; stronger effect = higher value.
Beta-2 adrenergic receptor (Homo sapiens), sequence (P07550 whole entry, looked up): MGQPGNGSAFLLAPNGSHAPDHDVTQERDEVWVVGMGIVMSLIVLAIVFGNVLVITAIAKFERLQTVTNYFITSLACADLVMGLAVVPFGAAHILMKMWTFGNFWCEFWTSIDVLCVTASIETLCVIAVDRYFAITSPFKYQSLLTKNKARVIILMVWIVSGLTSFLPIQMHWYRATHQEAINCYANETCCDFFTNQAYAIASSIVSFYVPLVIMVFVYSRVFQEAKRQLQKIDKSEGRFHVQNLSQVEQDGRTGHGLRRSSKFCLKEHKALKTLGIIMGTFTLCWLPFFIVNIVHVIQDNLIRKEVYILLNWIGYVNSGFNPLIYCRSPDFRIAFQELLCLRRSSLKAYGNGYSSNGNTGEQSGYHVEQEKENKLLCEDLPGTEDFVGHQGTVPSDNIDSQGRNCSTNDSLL
Assay [11] has as its target AP-2 complex subunit beta (Homo sapiens) (UniProt P63010). As to the kind of experiment: inhibitors of arrestin peptide binding to AP2, pilot screen, biochemical, validation set, GST-AP2 beads, flow cytometry (AID 504541;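 active means inhibition above 54%, about 3 SD of non-fluorescent compounds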;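 further: AP2 carries R879A mutation and is captured from E. coli lysate; bead-bound FITC arrestin peptide fluorescence measuring arrestin peptide binding to AP2; 0% = DMSO wells and 100% = excess unlabeled arrestin peptide control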). The settings on record: FITC arrestin peptide, at 10 µM, stronger effect = higher value, AP2 beta2 appendage fragment, R879A mutant.
Assay [12] can be described thus: yeast V-ATPase proton transport modulators, S. cerevisiae, pHLuorin, HTS validation (AID 504600; in the data active means response above about 15%;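 further: plate controls were DMSO for no effect and reference compound for full effect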). The settings on record: S. cerevisiae pHLuorin cytosolic pH, at 10 µM, stronger effect = higher value.
Assay [13] has as its system anti-desmoglein-3 scFv antibody binding to human DSG3. As to the kind of experiment: inhibitors of anti-DSG3 scFv binding to DSG3, pilot screen, biochemical, validation compound set, bead-based, flow cytometry (AID 588368;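 active means binding below the plate cutoff, the plate median minus 3 SD, with a reading above zero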;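 further: signal is the median channel fluorescence of bead-bound GFP antibody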). The settings on record: Protein G beads, DSG3-Fc, scFv-GFP binding, at 10 µM, stronger effect = lower value.
The nature of assay [14]: inhibitors of fungal efflux pumps CDR1, CDR2, MDR1, pilot screen, validation compound set, multiplex, phenotypic (AID 588506;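 active means efflux inhibition above 0.42, the validation set average plus 4 SD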;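 further: Nile Red retained in cells so higher fluorescence means more efflux inhibition; 0 = negative control wells and 1 = enniatin B 25 µM full block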). The settings on record: S. cerevisiae pump-expressing triplex, Nile Red efflux flow cytometry; at 10 µM; stronger effect = higher value; the pumps come from Candida albicans.
The target of assay [15] is ATP-binding cassette sub-family B member 6 (Homo sapiens) (UniProt Q9NP58). As to the kind of experiment: ABCB6 transporter inhibitors, pilot screen, K562-ABCB6 cells, flow cytometry, validation set (AID 588550;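 active means inhibition above the screen-wide mean plus 3 SD, about 51%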;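 further: 0% = DMSO wells and 100% = benzethonium chloride 70 µM positive control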). The settings on record: K562-ABCB6 porphyrin accumulation, 1 h, at 10 µM, stronger effect = higher value.
ATP-binding cassette sub-family B member 6 (Homo sapiens), sequence (Q9NP58 whole entry, looked up): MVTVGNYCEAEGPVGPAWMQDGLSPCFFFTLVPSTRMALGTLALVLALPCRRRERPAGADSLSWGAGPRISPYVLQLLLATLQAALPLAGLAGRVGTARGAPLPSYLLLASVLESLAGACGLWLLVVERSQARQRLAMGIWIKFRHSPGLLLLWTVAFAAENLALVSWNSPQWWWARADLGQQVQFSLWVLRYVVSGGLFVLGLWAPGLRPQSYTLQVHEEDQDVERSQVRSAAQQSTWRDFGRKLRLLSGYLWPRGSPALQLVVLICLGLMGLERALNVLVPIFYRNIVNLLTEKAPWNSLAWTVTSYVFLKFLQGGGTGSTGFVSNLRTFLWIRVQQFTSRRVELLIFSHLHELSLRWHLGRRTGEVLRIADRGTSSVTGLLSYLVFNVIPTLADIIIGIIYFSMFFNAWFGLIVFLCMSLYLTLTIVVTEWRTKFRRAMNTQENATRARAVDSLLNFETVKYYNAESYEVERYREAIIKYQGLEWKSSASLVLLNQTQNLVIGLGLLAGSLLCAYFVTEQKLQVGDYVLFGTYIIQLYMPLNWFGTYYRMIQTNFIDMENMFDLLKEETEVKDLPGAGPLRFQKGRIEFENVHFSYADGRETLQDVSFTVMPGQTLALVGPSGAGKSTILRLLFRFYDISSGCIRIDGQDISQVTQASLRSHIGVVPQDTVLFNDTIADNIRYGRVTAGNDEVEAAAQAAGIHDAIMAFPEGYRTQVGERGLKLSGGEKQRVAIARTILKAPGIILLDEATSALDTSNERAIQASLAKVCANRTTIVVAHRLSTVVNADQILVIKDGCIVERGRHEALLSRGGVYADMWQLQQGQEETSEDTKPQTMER
The nature of assay [16]: promoters of myeloid differentiation in arrested cells, primary screen, cell-based, GFP/MAC1 double positive, flow cytometry, validation set (AID 588685;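 active means differentiation response of at least 50%, scaled between solvent and reference control, from cells with both markers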;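 further: compound exposure lasts four days before antibody staining and flow analysis; 0% = DMSO wells and 100% = 5 µM fulvestrant positive control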). The settings on record: ER-HoxA9 marrow cells, stronger effect = higher value, normalized: vehicle 0, fulvestrant 100.

AP-2 complex subunit beta (Homo sapiens), sequence (P63010 whole entry, looked up, the tested form may be a part, one chain of several): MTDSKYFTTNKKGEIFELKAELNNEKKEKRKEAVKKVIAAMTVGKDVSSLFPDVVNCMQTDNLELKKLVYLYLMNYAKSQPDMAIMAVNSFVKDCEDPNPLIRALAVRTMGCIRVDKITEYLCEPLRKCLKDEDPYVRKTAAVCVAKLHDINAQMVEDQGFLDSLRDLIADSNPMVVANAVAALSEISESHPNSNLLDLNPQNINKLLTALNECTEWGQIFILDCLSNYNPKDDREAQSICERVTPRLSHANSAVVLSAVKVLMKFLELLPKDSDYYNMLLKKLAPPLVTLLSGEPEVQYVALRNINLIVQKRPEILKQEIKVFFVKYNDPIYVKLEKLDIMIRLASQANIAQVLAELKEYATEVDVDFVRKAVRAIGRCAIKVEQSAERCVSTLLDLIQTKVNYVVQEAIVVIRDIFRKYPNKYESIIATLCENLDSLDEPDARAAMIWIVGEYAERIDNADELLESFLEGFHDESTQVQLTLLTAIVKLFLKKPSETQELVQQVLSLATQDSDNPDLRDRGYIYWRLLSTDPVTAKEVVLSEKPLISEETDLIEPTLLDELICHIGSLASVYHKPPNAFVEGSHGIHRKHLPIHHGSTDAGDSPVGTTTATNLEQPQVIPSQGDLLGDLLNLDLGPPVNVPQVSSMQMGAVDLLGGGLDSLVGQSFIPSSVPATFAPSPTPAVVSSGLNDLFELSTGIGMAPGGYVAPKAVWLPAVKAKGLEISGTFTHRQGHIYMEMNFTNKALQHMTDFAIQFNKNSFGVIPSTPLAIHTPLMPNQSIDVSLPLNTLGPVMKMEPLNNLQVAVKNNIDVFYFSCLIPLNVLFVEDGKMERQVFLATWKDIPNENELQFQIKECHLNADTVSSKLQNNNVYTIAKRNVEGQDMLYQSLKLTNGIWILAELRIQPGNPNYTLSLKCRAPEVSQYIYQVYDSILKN

One may read the inhibition as the change of the read-out against control, counted positive when it falls. On to `CC1CC(OC(=O)C(O)c2ccccc2)CC(C)(C)N1C` (stereo not given), for which the percent of DMSO control GFP in [1] is 94.4% (inactive). The GFP response vs DMSO in assay [2] is 112% (inactive); in assay [4], 111% (inactive). Besides, the percent response of DMSO control in [3] is 94.8% (inactive). Further, the GFP response, % of DMSO in assay [5] is 97.5% (inactive). In addition, the double positive events in assay [6] is 57.9%. Besides, the vesicle binding response in [6] is 217% (inactive). The figures for the inhibition in [7], in assay [11] and in assay [15] were -8.62% (inactive), -13.2% (inactive) and 5% (inactive), respectively. For the same compound, the superoxide response (% of plate) in assay [8] is 99.3% (inactive). In addition, in assay [9], the aptamer binding inhibition was 0% (inactive). The response in assay [10] was 0.13% (inactive); in assay [12] it was 7.51% (inactive). In assay [13], the binding (% of control) was 103% (inactive). Moreover, the efflux inhibition (fraction of control) in assay [14] is -0.03 (inactive). Also, in assay [16], the differentiation response was -18.4% (inactive).
As to `CC(C)=CCC/C(C)=C/CC/C(C)=N/O`, the percent of DMSO control GFP in assay [1] is 97.4% (inactive). Moreover, the GFP response vs DMSO is 115% (inactive) in [2] and 108% (inactive) in [4]. In addition, the percent response of DMSO control in [3] is 91% (inactive). Further, the GFP response, % of DMSO in assay [5] was 93.5% (inactive). In [6], the double positive events was 59.7%. The vesicle binding response in assay [6] is 199% (inactive). In addition, the inhibition in assay [7] is 6.4% (inactive); in assay [11], -1.05% (inactive); in [15], -63% (inactive). The superoxide response (% of plate) in assay [8] was 97.4% (inactive). Also, the aptamer binding inhibition in assay [9] was 4% (inactive). Moreover, the figures for the response in [10] and in assay [12] were 3.47% (inactive) and -1.49% (inactive), respectively. For the same compound, the binding (% of control) in assay [13] is 103% (inactive). The efflux inhibition (fraction of control) in assay [14] is 0.08 (inactive). Further, the differentiation response in [16] is -2.4% (inactive).
As to `COCCOC(=O)C1=C(C)NC(C)=C(C(=O)OC(C)C)C1c1cccc([N+](=O)[O-])c1` (stereo not given), in assay [1], the percent of DMSO control GFP is 102% (inactive). Also, the GFP response vs DMSO in [2] was 105% (inactive); in [4], 94.7% (inactive). Also, the percent response of DMSO control in assay [3] was 111% (inactive). Further, in [5], the GFP response, % of DMSO is 99.4% (inactive). Further, the double positive events in assay [6] is 58.9%. Also, in assay [6], the vesicle binding response was 182% (inactive). The inhibition is 4.73% (inactive) in assay [7], -3.69% (inactive) in [11] and -4% (inactive) in [15]. Also, in assay [8], the superoxide response (% of plate) is 106% (inactive). The aptamer binding inhibition in [9] was -1% (inactive). Moreover, the values for the response in [10] and in assay [12] were -6.98% (inactive) and 8.68% (inactive), respectively. For the same compound, in assay [13], the binding (% of control) was 97.4% (inactive). Also, the efflux inhibition (fraction of control) in assay [14] was -0.17 (inactive). Also, in [16], the differentiation response was -10.5% (inactive).
As for `NCCCC(N)(C(=O)O)C(F)F` (stereo not given), the percent of DMSO control GFP in assay [1] is 93.5% (inactive). For the same compound, the GFP response vs DMSO is 99.7% (inactive) in [2] and 107% (inactive) in assay [4]. Moreover, the percent response of DMSO control in [3] was 98.6% (inactive). Also, the GFP response, % of DMSO in [5] was 112% (inactive). In [6], this compound registered a double positive events of 62.2%. The vesicle binding response in assay [6] was 174% (inactive). Besides, the inhibition in assay [7] was 5.61% (inactive); in [11], 13.1% (inactive); in [15], -5% (inactive). Further, in assay [8], the superoxide response (% of plate) is 105% (inactive). Also, the aptamer binding inhibition in [9] was 3% (inactive). The response in [10] is 5.08% (inactive); in assay [12], -10.9% (inactive). Also, the binding (% of control) in [13] was 97.7% (inactive). Besides, the efflux inhibition (fraction of control) in assay [14] was -0.135 (inactive). Moreover, the differentiation response in [16] was -4.57% (inactive).
`COc1ccc2c(C=O)cn(C)c2c1`: the percent of DMSO control GFP in [1] is 89.8% (inactive). The GFP response vs DMSO was 137% (inactive) in [2] and 82% (inactive) in assay [4]. Besides, in [3], the percent response of DMSO control was 103% (inactive). The GFP response, % of DMSO in assay [5] was 85% (inactive). The compound further showed a double positive events in [6] of 66.8%. Also, the vesicle binding response in assay [6] was 151% (inactive). Also, the inhibition in assay [7] was 6.46% (inactive); in assay [11], 9.51% (inactive); in [15] it was 11% (inactive). In addition, the superoxide response (% of plate) in [8] is 87.5% (inactive). For the same compound, the aptamer binding inhibition in assay [9] was 7% (inactive). Besides, the response was -0.49% (inactive) in [10] and -4.19% (inactive) in [12]. Further, in assay [13], the binding (% of control) is 105% (inactive). The efflux inhibition (fraction of control) in [14] was 0.27 (inactive). Also, the differentiation response in assay [16] is 4.91% (inactive).
